From PubChem BioAssay (NCI)
The panel holds about 79,000 compounds, 15% with a hit somewhere; the sample as a whole holds those more often. Values without a mark were called inactive. The source made the active and inactive calls. No stated cut-off is given here; in the data, active means growth inhibition above about 70%; inactive means the rest.

Assays:
[1] = NCI Yeast Anticancer Drug Screen. Data for the rad50 strain (AID 155);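 further: 0% = growth of vehicle-only cultures of the same strain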; details: S. cerevisiae rad50 strain growth inhibition, active compounds read high
Method in brief: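 Inhibition values express reduced yeast growth in compound-treated cultures relative to vehicle-treated controls.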

[2] = NCI Yeast Anticancer Drug Screen. Data for the mec2-1 strain (AID 157); details: S. cerevisiae mec2-1 strain, active compounds read high
Method in brief: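 mec2-1 yeast strain, carrying an alteration in DNA damage repair or cell cycle control, was exposed to compounds; growth inhibition was measured relative to vehicle-treated controls.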

[3] = NCI Yeast Anticancer Drug Screen. Data for the sgs1 mgt1 strain (AID 161);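 further: 0% = growth of cultures given vehicle only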; details: S. cerevisiae sgs1 mgt1 strain, active compounds read high
Method in brief: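 Growth of a repair-deficient yeast mutant was monitored after compound treatment and expressed as inhibition relative to vehicle-treated cultures.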

[4] = NCI Yeast Anticancer Drug Screen. Data for the cln2 rad14 strain (AID 165);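 further: 0% = growth equal to vehicle treated cultures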; details: S. cerevisiae cln2 rad14 strain, active compounds read high
Method in brief: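 Yeast carrying cln2 and rad14 alterations (cell cycle control and DNA damage repair) were exposed to compounds. Growth inhibition was measured against vehicle-treated controls.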

[5] = NCI Yeast Anticancer Drug Screen. Data for the bub3 strain (AID 167); details: S. cerevisiae bub3 mutant strain, active compounds read high
Method in brief: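 Steps: expose the mutant yeast strain to compound; grow alongside vehicle-treated cultures; measure growth; express inhibition against the vehicle cultures.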

[6] = NCI Yeast Anticancer Drug Screen. Data for the mlh1 rad18 strain (AID 175); details: S. cerevisiae mlh1 rad18 strain growth inhibition, active compounds read high
Method in brief: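 Growth inhibition of the yeast strain was measured after compound exposure and expressed relative to vehicle-treated controls. The strain carries defined defects in DNA damage repair.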

[7] = at 5.0 µM (retest, dose inferred, filed as 0.5)
[8] = at 50.0 µM (retest, dose inferred, filed as 5.0)

SMILES	growth inhibition [1, 7]	growth inhibition [1, 8]	growth inhibition ([1]; at 50.0 µM)	growth inhibition [2, 7] [%]	growth inhibition [2, 8]	growth inhibition ([2]; at 50.0 µM)	growth inhibition [3, 7]	growth inhibition [3, 8]	growth inhibition ([3]; at 50.0 µM)	growth inhibition [4, 7]	growth inhibition [4, 8]	growth inhibition ([4]; at 50.0 µM)	growth inhibition [5, 7]	growth inhibition [5, 8]	growth inhibition ([5]; at 50.0 µM)	growth inhibition [6, 7]	growth inhibition [6, 8]	growth inhibition ([6]; at 50.0 µM)
O=S(=O)(c1cc(Cl)c(Cl)cc1Cl)N(CCCCCN(S(=O)(=O)c1cc(Cl)c(Cl)cc1Cl)S(=O)(=O)c1cc(Cl)c(Cl)cc1Cl)S(=O)(=O)c1cc(Cl)c(Cl)cc1Cl	-9%	-3%	98.6% (active)	-11	-13%	98.2% (active)	-14%	-23%	97.1% (active)	-10%	-8%	96% (active)	19%	4%	98.9% (active)	-29%	-17%	97.8% (active)
O=[N+]([O-])C(=C(Nc1ccccc1)Nc1ccccc1)/C(Cl)=C(\Cl)Br	-7%	99% (active)	98.7% (active)	11	99% (active)	99.5% (active)	6%	99% (active)	99.3% (active)	22%	99% (active)	99.3% (active)	-11%	99% (active)	99.2% (active)	32%	99% (active)	99.2% (active)
Cc1c(N=Nc2cccc(F)c2)c(-c2ccccc2)nn1C(N)=S	14%	97% (active)	99.2% (active)	1	98% (active)	99.4% (active)	3%	99% (active)	99.4% (active)	-5%	96% (active)	99.1% (active)	1%	97% (active)	99.5% (active)	0%	98% (active)	99.2% (active)
Cc1c(O)/c(=C\O)c2nc3c(=O)ccc(C(=O)NCCN(C)C)c3[nH]c2c1=O	29%	97% (active)	57.5%	14	70% (active)	98.2% (active)	33%	97% (active)	56%	-10%	94% (active)	98.2% (active)	19%	96% (active)	98.3% (active)	34%	96% (active)	45.1%
C=CCOC(=O)CC(OC(C)=O)C(CC)CC(C)C (configuration not stated)	0%	26%	24.4%	-1	12%	19.1%	-6%	3%	18.3%	2%	20%	80.7% (active)	3%	15%	40.3%	0%	12%	27.9%
Cc1nc(-c2ccc(N=Cc3ccc(N(CCOS(C)(=O)=O)CCOS(C)(=O)=O)cc3)cc2)cs1	1%	46%	46.5%	-24	9%	7.75%	-2%	17%	21.1%	-2%	33%	-45.7%	-3%	-10%	-2.55%	12%	54%	71.8% (active)
Cc1cc(NCCCCCCCNc2cc(C)nc3cc(N)ccc23)c2ccc(N)cc2n1	4%	85% (active)	79.6% (active)	-11	76% (active)	85.5% (active)	12%	78% (active)	86% (active)	12%	45%	82% (active)	-12%	82% (active)	87% (active)	-3%	83% (active)	91.5% (active)
Cc1[nH]c2ccccc2c1C(C)CC(O)c1ccccc1 (configuration not stated)	5%	68%	95% (active)	-4	73% (active)	85.5% (active)	2%	62%	90.2% (active)	11%	29%	95.8% (active)	3%	67%	88.7% (active)	8%	88% (active)	95.2% (active)
COc1ccc(C(=O)C2=C(C)Nc3ccc(Br)cc3S2)cc1	-2%	27%	4.55%	-2	20%	14.1%	-12%	44%	-4.7%	-8%	16%	-3.4%	-9%	38%	-0.3%	-7%	23%	12.4%
CCCCNCCC(SSSC(CCNCCCC)c1ccc(Cl)cc1)c1ccc(Cl)cc1 (configuration not stated)	26%	97% (active)	95.2% (active)	-74	98% (active)	52.5%	20%	99% (active)	98.4% (active)	17%	97% (active)	20.1%	25%	98% (active)	52.2%	26%	98% (active)	97.7% (active)
Cc1ccc(N2CC(O)CN(c3ccc(C)cc3)CC(O)C2)cc1 (configuration not stated)	0%	3%	20.4%	-7	-13%	18.1%	-29%	1%	24.9%	6%	-10%	6.55%	3%	1%	15.3%	33%	0%	23.2%
CSC(=S)NN=C(c1ccccn1)c1ccccn1	78% (active)	96% (active)	94% (active)	24	31%	97.8% (active)	92% (active)	99% (active)	85.4% (active)	4%	-19%	91.7% (active)	-5%	96% (active)	-8.05%	78% (active)	80% (active)	36%
COc1ccc2ccnc(Cc3ccc(OCc4ccccc4)c(OC)c3)c2c1	42%	42%	89.5% (active)	27	27%	87.3% (active)	28%	28%	89.7% (active)	12%	12%	87% (active)	28%	28%	86.5% (active)	29%	29%	86% (active)
CC(C)CN(CC(C)C)CN1C(=O)/C(=C/c2ccc([N+](=O)[O-])cc2)SC1=S	16%	53%	63.2%	8	61%	40.3%	11%	59%	67.7%	37%	44%	46.9%	4%	37%	41.2%	26%	66%	71.2% (active)
CC(C)[C@H](N)C(=O)NCCNC(=O)[C@@H](N)C(C)C	90% (active)	99% (active)	-24.6%	66	99% (active)	-4.9%	62%	99% (active)	-14.2%	89% (active)	99% (active)	17.2%	93% (active)	100% (active)	37.1%	89% (active)	99% (active)	4.4%
C[C@]12CC[C@@H]3c4ccc(O)cc4CC[C@H]3[C@@H]1CC[C@@H]2NCCCCCCO	21%	25%	14.6%	18	19%	48.6%	18%	38%	34.4%	26%	31%	-13.2%	15%	34%	-6.1%	21%	37%	-3.2%
O=C(Cc1csc2[n+]1C(=O)/C(=C/c1cccc([N+](=O)[O-])c1)S2)Nc1ccccc1	-5%	-3%	41.3%	-16	-5%	44.2%	-8%	11%	24%	-24%	-17%	37.5%	-5%	17%	10.8%	-3%	-9%	33.9%
CSc1cc(N)nc(N)n1	3%	-4%	73% (active)	3	2%	79.3% (active)	4%	14%	80.3% (active)	1%	3%	83.2% (active)	1%	-3%	38.9%	2%	-6%	93.4% (active)
CCC[CH2][Sn]([CH2]CCC)([O]C(=O)c1cc(F)cc(F)c1)[O][Sn]([CH2]CCC)([CH2]CCC)[O]C(=O)c1cc(F)cc(F)c1	48%	88% (active)	83% (active)	57	97% (active)	88.7% (active)	40%	95% (active)	89.7% (active)	30%	88% (active)	85.8% (active)	49%	99% (active)	89% (active)	44%	96% (active)	87.7% (active)
